Screens deposited in PubChem BioAssay by The Scripps Research Institute Molecular Screening Center.
Hits are enriched below; roughly 3.4% of the tested compounds scored in any of these assays.
MITF primary – MITF inhibitors, primary screen, biochemical, AlphaScreen, human. AlphaScreen MITF homodimerization, bead proximity signal. actives 0.91% (n = 650,000). inhibition, % at 2.6 µM. Microphthalmia-associated transcription factor (Homo sapiens), O75030; in the data active means inhibition above about 50%;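 further: 0% = vehicle wells with protein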
FBW7 act – FBW7 E3 ligase activators, primary screen, biochemical, AlphaScreen, human. normalized activity (activation), % at 26.1 µM. AlphaScreen FBW7–phospho-cyclin E peptide binding, activator screen. actives 0.13% (n = 650,000); in the data active means normalized activity above about 1.9%;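 further: purified mutant Fbw7 with reduced substrate affinity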
Target sequence (Q969H0 whole entry, looked up): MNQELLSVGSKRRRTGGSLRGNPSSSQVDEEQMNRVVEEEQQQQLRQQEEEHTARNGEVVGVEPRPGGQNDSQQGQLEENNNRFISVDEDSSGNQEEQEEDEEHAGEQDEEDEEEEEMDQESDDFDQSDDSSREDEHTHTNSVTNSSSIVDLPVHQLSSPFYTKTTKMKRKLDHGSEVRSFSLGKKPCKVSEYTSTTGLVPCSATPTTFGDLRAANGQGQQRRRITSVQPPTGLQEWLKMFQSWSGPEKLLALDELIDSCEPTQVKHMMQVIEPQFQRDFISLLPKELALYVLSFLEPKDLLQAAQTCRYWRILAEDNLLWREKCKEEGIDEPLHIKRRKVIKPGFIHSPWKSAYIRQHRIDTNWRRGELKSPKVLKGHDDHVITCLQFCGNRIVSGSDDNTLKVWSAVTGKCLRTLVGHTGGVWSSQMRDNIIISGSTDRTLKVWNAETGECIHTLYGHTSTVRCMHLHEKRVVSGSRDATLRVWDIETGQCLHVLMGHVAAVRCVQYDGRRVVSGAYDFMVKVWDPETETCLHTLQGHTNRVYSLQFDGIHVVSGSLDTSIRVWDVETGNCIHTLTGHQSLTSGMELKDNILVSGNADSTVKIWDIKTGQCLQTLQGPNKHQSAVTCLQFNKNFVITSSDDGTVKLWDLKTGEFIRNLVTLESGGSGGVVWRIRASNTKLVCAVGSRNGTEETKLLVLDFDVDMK
GPR151 ag – activators of human GPR151, primary screen, cell-based, PathHunter beta-arrestin, luminescence; G-protein coupled receptor 151 (Homo sapiens), Q8TDV0; PathHunter beta-arrestin GPR151 cells; activation, % at 11.2 µM; actives 1% (n = 650,000); in the data active means activation above about 4.9%;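 further: 0% = median of compound wells and 100% = cells with positive control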
TEAD-YAP inh – TEAD-YAP interaction inhibition, primary screen, TEAD-YAP interaction inhibitor project, luminescence, HEK-TIYL cells | actives 1.4% (n = 640,000) | inhibition, % at 9.12 µM | TEAD-Gal4/YAP UAS-luciferase luminescence; in the data active means inhibition above about 32%;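 further: 0% = median of test compound wells and 100% = reference inhibitor wells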
Numbers without * were called inactive.

How did COc1ccc(OC)c(C(=O)CSc2ncn[nH]2)c1 do in these assays?
MITF primary: 8; FBW7 act: 0; GPR151 ag: 3; TEAD-YAP inh: -9

How did COc1cccc(-c2noc(C3CCCN(C(=O)c4c(OC)cccc4OC)C3)n2)c1 (configuration not stated) do in these assays?
MITF primary: 10; FBW7 act: 0; GPR151 ag: -1; TEAD-YAP inh: 63*

How did CC(C)n1cnc2c(Nc3ccc(N4CCOCC4)cc3)nc(Nc3ccc(-n4ccnc4)cc3)nc21 do in these assays?
MITF primary: 3; FBW7 act: 0; GPR151 ag: 4; TEAD-YAP inh: 50*

How did COCCCN=C1NN=C(c2cc(C)n(Cc3ccco3)c2C)CS1 do in these assays?
MITF primary: -2; FBW7 act: 0; GPR151 ag: 1; TEAD-YAP inh: 46*

Results for COc1ccc([N+](=O)[O-])cc1CSc1nc2ccc(N3C(=O)C4C5C=CC(C5)C4C3=O)cc2s1 (configuration not stated) ?
MITF primary: 16; FBW7 act: 0; GPR151 ag: 0; TEAD-YAP inh: 9

Results for CCN(CC)C(=O)C1CCCN1S(=O)(=O)c1cccc2nsnc12 (configuration not stated) ?
MITF primary: 11; FBW7 act: 0; GPR151 ag: 2; TEAD-YAP inh: -1

What do the screens show for `CCOc1ccc(NC(=O)COC(=O)C2CC(=O)N(c3ccc(C)cc3)C2)cc1` (configuration not stated)?
MITF primary: 7; FBW7 act: 0; GPR151 ag: -1; TEAD-YAP inh: 9

Results for COc1ccc2c(c1)c(CC(=O)Nc1ccccn1)c(C)n2C(=O)c1ccc(Cl)cc1 ?
MITF primary: 0; FBW7 act: 0; GPR151 ag: 2; TEAD-YAP inh: 37*

Results for O=C(CSc1nc(-c2ccco2)cc(C(F)(F)F)n1)Nc1cccnc1 ?
MITF primary: 8; FBW7 act: 0; GPR151 ag: 1; TEAD-YAP inh: 48*

How did CC(C)(C)OC(=O)N1CCC(Nc2ccnc(Cl)n2)CC1 do in these assays?
MITF primary: 5; FBW7 act: 0; GPR151 ag: 1; TEAD-YAP inh: 35*

How did Clc1cccc(CNc2ccnc3c(-c4ccsc4)cnn23)c1 do in these assays?
MITF primary: -20; FBW7 act: 0; GPR151 ag: -1; TEAD-YAP inh: -9

Results for CCN(CC)C(=O)c1ccc(S(=O)(=O)c2ccc(Br)cc2)c([N+](=O)[O-])c1 ?
MITF primary: 11; FBW7 act: 0; GPR151 ag: -1; TEAD-YAP inh: 49*

How did Cc1csc(NC(=O)CN2CCC(c3ccncc3)CC2)n1 do in these assays?
MITF primary: 3; FBW7 act: 0; GPR151 ag: 0; TEAD-YAP inh: 45*

Results for CCOC(=O)N1N=C(c2ccc(Cl)cc2)CC1(O)C(F)(F)F (configuration not stated) ?
MITF primary: 3; FBW7 act: 0; GPR151 ag: -1; TEAD-YAP inh: -58

Results for O=C(Nc1cnn(-c2ccc(C(=O)NC3CCc4ccccc43)cc2)c1)c1ccoc1 (configuration not stated) ?
MITF primary: 13; FBW7 act: 1; GPR151 ag: -1; TEAD-YAP inh: 56*

Results for CCCCCCCSc1n[nH]c(=O)[nH]c1=O ?
MITF primary: 4; FBW7 act: 0; GPR151 ag: -1; TEAD-YAP inh: 2

How did CCOC(=O)c1c(NC(=O)C(CC)Sc2nnc3c4ccccc4n(CC)c3n2)sc2c1CCCC2 (configuration not stated) do in these assays?
MITF primary: -2; FBW7 act: 0; GPR151 ag: 1; TEAD-YAP inh: 9

Results for COc1ccc(NC(=O)N2CC=C(c3c[nH]c4ccccc34)CC2)cc1 ?
MITF primary: 2; FBW7 act: 0; GPR151 ag: 0; TEAD-YAP inh: 51*

How did CCCCCNC(=O)c1ccc([N+](=O)[O-])cc1Cl do in these assays?
MITF primary: -13; FBW7 act: 0; GPR151 ag: 0; TEAD-YAP inh: -10

How did COc1ccc(OC)c(NC2=C(Cl)C(=O)c3ccccc3C2=O)c1 do in these assays?
MITF primary: 62*; FBW7 act: 0; GPR151 ag: 2; TEAD-YAP inh: 27

Results for CC(C)C(=O)NC(c1ccco1)c1ccc2cccnc2c1O (configuration not stated) ?
MITF primary: 44; FBW7 act: -2; GPR151 ag: -2; TEAD-YAP inh: 64*

How did COc1cccc(CN(CCN(C)C)C(=O)Nc2ccc(-c3cn[nH]c3)cc2)c1 do in these assays?
MITF primary: 1; FBW7 act: 0; GPR151 ag: -1; TEAD-YAP inh: -12
